Assay [1] in a line: qHTS assay to identify small molecule antagonists of the thyroid receptor (TR) signaling pathway (AID 743065). Further: nearly all actives have a fitted effect of over 55% in size. Further: potency means the concentration at half of the fitted maximal effect. In outline: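 GH3.TRE-Luc rat pituitary cells carrying two TR response elements driving luciferase were plated for 4 h, given compound plus 1 nM T3 (final), and incubated 23.5 h at 37 C. ONE-Glo luminescence measured reporter inhibition; CellTiter-Fluor fluorescence tracked cytotoxicity.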
For orientation: qHTS replaces the single test concentration by a dilution series.

The subject of assay [2] is thyroid hormone receptor (rat, GH3 cells). Description: qHTS assay to identify small molecule agonists of the thyroid receptor (TR) signaling pathway (AID 743066; calls by dose curve).
Assay [3] addresses Estrogen receptor (Homo sapiens) (UniProt P03372). Kind of assay: qHTS assay to identify small molecule antagonists of the estrogen receptor alpha (ER-alpha) signaling pathway (AID 743069; active means well fitted curve in the direction sought with a large enough effect in the signal ratio in the repeat runs, not every such curve was filed as active; the % refers to the signal ratio). In outline: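 A 17beta-estradiol challenge was applied right after compound transfer to ER-alpha-UAS-bla HEK293 cells previously kept in charcoal-stripped serum. Plates stood 18 hr at 37C and 5% CO2; fluorescence was read following 2 hr FRET substrate loading at room temperature.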

A short description of assay [4]: qHTS assay to identify small molecule antagonists of the estrogen receptor alpha (ER-alpha) signaling pathway - cell viability counter screen (AID 743074; calls by dose curve;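 further: HEK293 cells carrying ER-alpha-UAS-bla reporter stimulated with 17beta-estradiol; nearly all actives have a fitted effect of over 45% in size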).
Assay [5] addresses Estrogen receptor (Homo sapiens) (UniProt P03372). Kind of assay: qHTS assay to identify small molecule agonists of the estrogen receptor alpha (ER-alpha) signaling pathway (AID 743075; calls by dose curve;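 further: HEK293 GripTite cells with ER-alpha and UAS-driven beta-lactamase reporter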).
For assay [6] the target is unchanged. Description: qHTS assay to identify small molecule agonists of the estrogen receptor alpha (ER-alpha) signaling pathway using the BG1 cell line (AID 743079). Further: nearly all actives have a fitted effect of over 20% in size. Further: potency means the concentration at half of the fitted maximal effect.
The nature of assay [7]: qHTS assay to identify small molecule antagonists of the estrogen receptor alpha (ER-alpha) signaling pathway using the BG1 cell line (AID 743080; calls by dose curve;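 further: BG1 cells stimulated with 17beta-estradiol alongside compound; series mostly up to about 70 µM; nearly all actives have a fitted effect of over 25% in size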). In outline:
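Seeding, 24 h rest, compound transfer from DMSO, 17beta-estradiol addition, 21.5 h incubation, CellTiter-Fluor (30 min, 37 C), then ONE-Glo (30 min, room temperature): this sequence was run on BG1-Luc-4E2 reporter cells.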

Assay [8] is described as follows: qHTS assay to identify small molecule antagonists of the estrogen receptor alpha (ER-alpha) signaling pathway using the BG1 cell line - cell viability counter screen (AID 743081).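 Further: compound given together with 17beta-estradiol as the ER stimulus; series mostly up to about 70 µM; nearly all actives have a fitted effect of over 45% in size.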
The next assay addresses Aromatase (Homo sapiens) (UniProt P11511). Kind of assay: qHTS assay to identify aromatase inhibitors (AID 743083). Further: series mostly up to about 70 µM; nearly all actives have a fitted effect of over 55% in size.
The nature of assay [9]: qHTS assay to identify aromatase inhibitors - cell viability counter screen (AID 743084).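 Further: cells stimulated with testosterone during compound exposure; nearly all actives have a fitted effect of over 55% in size.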 Further: potency means the concentration at half of the fitted maximal effect.
Assay [10] deals with Aryl hydrocarbon receptor (Homo sapiens) (UniProt P35869). Description: qHTS assay to identify small molecule that activate the aryl hydrocarbon receptor (AhR) signaling pathway (AID 743085). Further: nearly all actives have a fitted effect of over 15% in size. Further: potency means the concentration at half of the fitted maximal effect.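 On activation: HG2L7.5c1 human HepG2 liver cells with stably integrated DRE-driven firefly reporter; series mostly up to about 70 µM.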 In outline:
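Luminescence read-out: ONE-Glo reagent, 30 min at room temperature, in HG2L7.5c1 HepG2 reporter cells treated 24 h at 37C. Viability was measured beforehand by CellTiter-Fluor fluorescence after 30 min at 37C.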

Assay [11] can be described thus: qHTS assay to identify small molecule that activate the aryl hydrocarbon receptor (AhR) signaling pathway - cell viability counter screen (AID 743086).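 Further: HepG2 liver cells carrying the AhR DRE luciferase reporter; series mostly up to about 70 µM; nearly all actives have a fitted effect of over 45% in size.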 The procedure, abridged:
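HepG2-AhR-luc (HG2L7.5c1) cells, 4000/well, were preincubated 5 h at 37C, exposed to compound in qHTS format for 24 hr at 37C, then given CellTiter-Fluor for 30 min; viability was read as fluorescence in the reporter wells.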

Assay [12] deals with Peroxisome proliferator-activated receptor gamma (Homo sapiens) (UniProt P37231). Kind of assay: qHTS assay to identify small molecule agonists of the peroxisome proliferator-activated receptor gamma (PPARg) signaling pathway (AID 743094; active means well fitted activation curve with a large enough effect in the signal ratio in the repeat runs, not every such curve was filed as active; the % refers to the signal ratio). The procedure, abridged:
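HEK293H PPARg-bla cells, 5 h settle at 37C/5% CO2; compound (DMSO) 17 h, 37C; B/G FRET substrate 1 h RT; fluorescence intensity read-out. qHTS format.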

The target is the same in assay [13]. Kind of assay: qHTS assay to identify small molecule antagonists of the peroxisome proliferator-activated receptor gamma (PPARg) signaling pathway (AID 743191; calls by dose curve; further: series mostly up to about 63 µM; nearly all actives have a fitted effect of over 30% in size). In outline: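 GeneBLAzer PPARg UAS-bla HEK293H cells carrying a UAS-driven beta-lactamase reporter were plated at 3000 cells/well, preincubated 5 h at 37C, then given compound for 17 h at 37C; LiveBLAzer B/G FRET substrate was read after 1 h at room temperature.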

Assay [14] can be described thus: qHTS assay to identify small molecule antagonists of the peroxisome proliferator-activated receptor gamma (PPARg) signaling pathway - cell viability counter screen (AID 743194). Further: nearly all actives have a fitted effect of over 55% in size. The procedure, abridged: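 PPARg-UAS-bla HEK293H cells were plated, rested 5 h at 37 C, then treated with compounds plus rosiglitazone (50 nM final) for 17 h at 37 C; viability was then read by CellTiter-Glo luminescence after 30 min at room temperature.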

Assay [15] can be described thus: qHTS assay for small molecule agonists of the antioxidant response element (ARE) signaling pathway (AID 743202; active means well fitted activation curve with a large enough effect in the signal ratio in the repeat runs, not every such curve was filed as active; the % refers to the signal ratio). In outline: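 Following a 16 h, 37 C exposure of reporter HepG2 cells (ARE-driven beta-lactamase, 2,000 cells/well) to compounds, FRET substrate was applied for 2 h at room temperature and fluorescence intensity recorded.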
The nature of assay [16]: qHTS assay for small molecule agonists of the antioxidant response element (ARE) signaling pathway - cell viability counter screen (AID 743203; calls by dose curve; further: nearly all actives have a fitted effect of over 55% in size). The procedure, abridged: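 Luminescence read-out (CellTiter-Glo, 30 min at room temperature) measured cell viability in the same wells as the ARE beta-lactamase reporter. HepG2 ARE-bla cells were treated with compounds for 16 hrs at 37C/5% CO2.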

Assay [17] in a line: qHTS assay for small molecule activators of the heat shock response signaling pathway - cell viability counter screen (AID 743209). Further: nearly all actives have a fitted effect of over 50% in size. In outline: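 HSE-bla HeLa; 1500 cells/well; overnight 37 C, 5% CO2; compound 5 h 37 C; LiveBLAzer B/G substrate 2.5 h RT; CellTiter-Glo 30 min RT; luminescence.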
Assay [18] can be described thus: qHTS assay for small molecule activators of the heat shock response signaling pathway (AID 743210; active means well fitted activation curve with a large enough effect in the signal ratio in the repeat runs, with a control signal flat, not every such curve was filed as active; the % refers to the signal ratio; further: series mostly up to about 63 µM). The procedure, abridged: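 Heat shock element–beta-lactamase HeLa reporter cells; qHTS with compounds for 5 h at 37 C; detection by FRET substrate fluorescence after 2.5 h at RT.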
Assay [19] in a line: qHTS assay to identify small molecule antagonists of the thyroid receptor (TR) signaling pathway - cell viability counter screen (AID 743064). Further: nearly all actives have a fitted effect of over 50% in size. Further: potency means the concentration at half of the fitted maximal effect. The procedure, abridged: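 GH3.TRE-Luc cells, 4 h pre-plating; cpd + T3 1 nM final; 37 °C 23.5 h; CellTiter-Fluor 30 min; fluorescence read.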

These results are taken from PubChem BioAssay (Tox21).

Records with an inconclusive call do not appear. Active and inactive are the calls of the source. Unless noted, the call rests on the fitted dose curve; in most records, active means well fitted curve in the direction sought with a large enough effect in the repeat runs; inconclusive means weak or mixed curves; inactive means no such curve, though single readings can be large; an effect the other way counts as inactive or inconclusive.

Chain of Peroxisome proliferator-activated receptor gamma (Homo sapiens) (P37231 whole entry, looked up): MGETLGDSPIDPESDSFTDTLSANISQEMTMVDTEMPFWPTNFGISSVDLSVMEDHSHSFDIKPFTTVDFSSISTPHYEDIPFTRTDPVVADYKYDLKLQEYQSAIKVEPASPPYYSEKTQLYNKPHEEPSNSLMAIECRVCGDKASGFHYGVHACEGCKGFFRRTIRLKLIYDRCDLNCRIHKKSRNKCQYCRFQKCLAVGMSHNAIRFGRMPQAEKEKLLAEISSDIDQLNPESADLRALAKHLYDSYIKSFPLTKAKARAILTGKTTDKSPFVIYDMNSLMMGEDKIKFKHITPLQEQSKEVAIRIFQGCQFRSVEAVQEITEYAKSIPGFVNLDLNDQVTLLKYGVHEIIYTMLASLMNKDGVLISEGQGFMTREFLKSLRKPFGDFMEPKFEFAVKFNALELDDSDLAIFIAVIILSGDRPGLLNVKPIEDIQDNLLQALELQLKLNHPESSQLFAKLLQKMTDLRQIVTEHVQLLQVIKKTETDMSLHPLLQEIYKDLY
Chain of Estrogen receptor (Homo sapiens) (P03372 whole entry, looked up): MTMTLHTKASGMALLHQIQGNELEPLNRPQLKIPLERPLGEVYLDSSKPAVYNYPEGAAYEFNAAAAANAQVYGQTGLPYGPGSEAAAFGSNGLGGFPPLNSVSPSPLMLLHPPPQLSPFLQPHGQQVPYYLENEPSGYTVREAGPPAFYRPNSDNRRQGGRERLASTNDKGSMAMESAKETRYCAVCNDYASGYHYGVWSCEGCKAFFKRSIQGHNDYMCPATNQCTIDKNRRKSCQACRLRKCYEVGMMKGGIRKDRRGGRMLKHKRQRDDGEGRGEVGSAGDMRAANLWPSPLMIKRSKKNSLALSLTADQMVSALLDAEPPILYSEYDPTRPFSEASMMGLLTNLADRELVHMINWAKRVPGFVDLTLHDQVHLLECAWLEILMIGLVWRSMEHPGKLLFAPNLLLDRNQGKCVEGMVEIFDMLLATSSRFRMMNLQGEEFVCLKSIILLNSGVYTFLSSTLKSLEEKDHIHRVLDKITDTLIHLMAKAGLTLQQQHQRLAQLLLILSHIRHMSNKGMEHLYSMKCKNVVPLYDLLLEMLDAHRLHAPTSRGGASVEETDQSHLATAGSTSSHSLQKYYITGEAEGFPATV
Chain of Aryl hydrocarbon receptor (Homo sapiens) (P35869 whole entry, looked up): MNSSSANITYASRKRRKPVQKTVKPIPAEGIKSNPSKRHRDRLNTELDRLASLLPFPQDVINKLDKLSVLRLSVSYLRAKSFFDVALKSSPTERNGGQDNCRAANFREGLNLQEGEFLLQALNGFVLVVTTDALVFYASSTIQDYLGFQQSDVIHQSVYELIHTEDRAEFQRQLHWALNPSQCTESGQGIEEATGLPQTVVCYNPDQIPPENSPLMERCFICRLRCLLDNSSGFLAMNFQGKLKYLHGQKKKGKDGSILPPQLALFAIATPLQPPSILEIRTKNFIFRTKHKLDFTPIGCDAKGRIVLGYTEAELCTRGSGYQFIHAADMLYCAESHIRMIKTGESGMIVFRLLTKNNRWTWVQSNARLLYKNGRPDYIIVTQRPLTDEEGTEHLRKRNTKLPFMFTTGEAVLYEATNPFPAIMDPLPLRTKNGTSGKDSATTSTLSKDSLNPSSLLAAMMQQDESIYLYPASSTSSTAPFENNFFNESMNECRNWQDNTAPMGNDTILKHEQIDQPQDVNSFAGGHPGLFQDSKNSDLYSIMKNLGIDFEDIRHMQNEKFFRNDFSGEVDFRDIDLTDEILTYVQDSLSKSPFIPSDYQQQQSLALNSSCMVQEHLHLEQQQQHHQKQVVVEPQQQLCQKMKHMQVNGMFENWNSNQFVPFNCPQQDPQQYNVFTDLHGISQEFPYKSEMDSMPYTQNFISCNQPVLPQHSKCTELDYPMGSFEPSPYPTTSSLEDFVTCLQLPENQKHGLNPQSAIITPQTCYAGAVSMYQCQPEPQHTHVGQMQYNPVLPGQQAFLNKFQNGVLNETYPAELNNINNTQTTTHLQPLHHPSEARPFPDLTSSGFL
Chain of Aromatase (Homo sapiens) (P11511 whole entry, looked up): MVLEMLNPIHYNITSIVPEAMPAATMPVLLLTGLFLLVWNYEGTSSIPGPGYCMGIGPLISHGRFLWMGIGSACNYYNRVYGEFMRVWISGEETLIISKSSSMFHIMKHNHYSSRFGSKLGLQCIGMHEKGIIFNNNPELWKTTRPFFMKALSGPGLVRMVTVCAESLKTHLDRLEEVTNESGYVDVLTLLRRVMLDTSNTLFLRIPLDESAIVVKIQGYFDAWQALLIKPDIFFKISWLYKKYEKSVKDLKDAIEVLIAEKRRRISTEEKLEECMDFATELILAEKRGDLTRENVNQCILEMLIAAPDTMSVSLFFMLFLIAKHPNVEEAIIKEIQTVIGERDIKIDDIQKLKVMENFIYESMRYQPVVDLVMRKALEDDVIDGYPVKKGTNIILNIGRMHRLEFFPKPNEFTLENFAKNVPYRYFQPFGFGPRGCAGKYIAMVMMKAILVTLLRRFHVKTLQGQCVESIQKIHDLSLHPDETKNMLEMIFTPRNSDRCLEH

Consider `CC/C=C\CCOC(C)=O`, for which the Potency result (in assay [1]; in assay [5]; in assay [6]; in assay [8]; with Aromatase (Homo sapiens); in [9]) was “inactive” in each case. For the same molecule, the Potency result in assay [10], in assay [11], in assay [13], in assay [15] and in [16] was “inactive” each time. Besides, the molecule was classed as inactive in assay [2], in assay [3], in [4], in assay [7], in assay [12] and in assay [14]. Moreover, the molecule was called inactive in assay [17] and in [18].
With `CC(C)(O)C(=O)c1ccccc1`, the Potency result (in assay [1]; in [5]; in assay [6]; in [8]; in the assay with Aromatase (Homo sapiens); in assay [9]) was “inactive” each time. Moreover, the Potency result in assay [10], in [11], in assay [15] and in assay [16] was “inactive” in each case. Further, the call in assay [2], in assay [3], in [4], in assay [7], in [12] and in [14] was inactive. In addition, the molecule was classed as inactive in assay [17] and in [18].
`O=S(O)CO`: the Potency result (in assay [19]; in assay [5]; in [8]; with Aromatase (Homo sapiens); in assay [9]; in assay [10]) was “inactive” each time. The Potency result in assay [11], in [15] and in assay [16] was “inactive” in each case. Also, the molecule was called inactive in assay [2], in [3], in assay [4], in assay [14], in [17] and in assay [18]. Further, the Potency in [6] was 26.6 µM (active).
Turning to `CCCCCCCCS(=O)(=O)Cl`, the Potency result (in assay [19]; in assay [1]; in assay [8]; with Aromatase (Homo sapiens); in [10]; in assay [11]) was “inactive” in each case. The molecule was classed as inactive in assay [2], in [4], in assay [12], in [14], in assay [17] and in [18].
On to `COC(=O)CCSCCC(=O)OC`, for which the Potency result in [19], in [1], in assay [8], in [11], in [15] and in [16] was “inactive” each time. Moreover, the result in [2], in assay [4], in assay [14], in assay [17] and in assay [18] was inactive.
With `NC(=O)COCCN1CCN(C(c2ccccc2)c2ccc(Cl)cc2)CC1` (configuration not stated), the Potency in assay [19] was 23.7 µM (active). The call in assay [3], in assay [4], in assay [17] and in assay [18] was inactive. The Potency result (in [5]; in [6]; in assay [8]; with Aromatase (Homo sapiens); in assay [9]; in [10]) was “inactive” in each case. Besides, the Potency entry in assay [13], in assay [15] and in assay [16] was “inactive” each time.
For the molecule `CN(C(=O)c1c(O)c2ccccc2n(C)c1=O)c1ccccc1`, the Potency result (in assay [19]; in assay [1]; in assay [8]; with Aromatase (Homo sapiens); in assay [9]; in assay [11]) was “inactive” each time. Besides, the Potency result in assay [15] is “inactive”. For the same molecule, the result in assay [2], in assay [4], in assay [14], in assay [17] and in [18] was inactive.
Consider `C=CCOCC(CC)(CO)COCC=C`, for which the Potency result in [19], in [1], in assay [8], in assay [11], in [15] and in assay [16] was “inactive” each time. Further, the result in [2], in [17] and in assay [18] was inactive.
Take `COC(=O)[C@@H](N)Cc1ccc(O)c(O)c1`: the Potency is 21.1 µM (active) in assay [19], 23.7 µM (active) in [1], 26.6 µM (active) in [9] and 26.6 µM (active) in assay [10]. Further, the call in assay [2], in [4], in assay [12], in assay [17] and in [18] was inactive. The Potency result (in the assay with Aromatase (Homo sapiens); in [16]) was “inactive” throughout.
